Our source for the Potency and activity change, negative = inhibition values is PubChem BioAssay (Tox21).

Active and inactive are the calls of the source. A call without a number means that no potency is given here. Calls come from the whole dose curve.

Acetylcholinesterase (Homo sapiens), sequence (P22303 whole entry, looked up): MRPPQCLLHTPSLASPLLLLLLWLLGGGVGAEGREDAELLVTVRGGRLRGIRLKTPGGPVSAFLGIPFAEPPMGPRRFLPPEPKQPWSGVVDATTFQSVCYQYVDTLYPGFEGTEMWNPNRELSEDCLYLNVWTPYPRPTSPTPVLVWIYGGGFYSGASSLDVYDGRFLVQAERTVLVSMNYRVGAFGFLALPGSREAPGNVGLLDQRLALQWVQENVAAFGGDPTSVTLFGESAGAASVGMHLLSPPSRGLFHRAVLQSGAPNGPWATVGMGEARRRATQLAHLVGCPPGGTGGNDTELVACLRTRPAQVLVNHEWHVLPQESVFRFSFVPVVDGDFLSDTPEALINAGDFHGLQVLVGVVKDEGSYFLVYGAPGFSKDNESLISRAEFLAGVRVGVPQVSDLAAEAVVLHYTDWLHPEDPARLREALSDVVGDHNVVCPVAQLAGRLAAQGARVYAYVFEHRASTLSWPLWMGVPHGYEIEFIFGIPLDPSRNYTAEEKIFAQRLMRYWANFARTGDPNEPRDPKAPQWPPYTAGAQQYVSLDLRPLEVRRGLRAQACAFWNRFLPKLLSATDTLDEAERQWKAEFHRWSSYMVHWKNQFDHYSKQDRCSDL

The target in the assay is Acetylcholinesterase (Homo sapiens) (UniProt P22303). Nature of the assay: Acetylcholinesterase (AChE) small molecule antagonists: enzyme-based qHTS assay with human liver microsomes (AID 1347399). Note: nearly all actives have a fitted effect of over 60% in size. The following applies: Potency: qHTS inhibition; outcome: qHTS inhibition; series mostly up to 115 µM. The procedure, abridged:
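Recombinant human AChE (50 mU/mL in the enzyme mix) and human liver microsomes (0.25 mg/mL final) were preincubated with compound and NADPH (0.25 mg/mL final) for 30 min at 37 C. Acetylthiocholine/DTNB was then added; thiocholine was read colorimetrically after 10 min at room temperature.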
Turning to `Cc1ccccc1`, the Potency result was “inactive”.

Take `O=C(Cc1ccccc1)c1ccccc1`: the Potency entry was “inactive”.

As to `CCCCNC(=O)OCC#CI`, the Potency result was “inactive”.

For the compound `C[N+](C)(C)CCOC(=O)C(O)(c1ccccc1)c1ccccc1`, the Potency entry is “inactive”.

In the case of `OCC1CO1` (stereo unspecified), the Potency result was “inactive”.

As to `C#CC(O)(C=CCl)CC` (stereo unspecified), the Potency result is “inactive”.

For the compound `C1CS1`, the Potency entry is “inactive”.

For `Nc1ccc2c(c1)Cc1ccccc1-2`, the Potency entry is “inactive”.

For the compound `CCCC[N+](CCCC)(CCCC)CCCC`, the Potency entry is “inactive”.

Take `Nc1cccc2ccccc12`: the Potency result is “inactive”.

Turning to `Cc1ccc2c(C)cccc2c1`, the Potency result was “inactive”.

Turning to `CC(C)[C@@H](C(=O)O[C@@H](C#N)c1cccc(Oc2ccccc2)c1)c1ccc(Cl)cc1`, the Potency result is “inactive”.

For the compound `CCOP(=O)(O)C(N)=O`, the Potency entry is “inactive”.

As to `CCCSP(=S)(OCC)Oc1ccc(SC)cc1` (stereo unspecified), the Potency entry was “inactive”.

For `Clc1ccccc1`, the Potency result was “inactive”.

In the case of `CCC1(C2=NCCN2)Cc2ccccc2O1` (stereo unspecified), the Potency entry was “inactive”.

On to `O=P(OCC(Br)CBr)(OCC(Br)CBr)OCC(Br)CBr` (stereo unspecified), for which the Potency entry was “inactive”.

Turning to `OC[P+](CO)(CO)CO`, the Potency entry was “inactive”.

On to `CC1(C)CC(=O)CC(C)(C)N1[O]`, for which the Potency entry is “inactive”.

`COC1=CC(=O)O[C@@H](/C=C/c2ccc3c(c2)OCO3)C1`: the Potency result is “inactive”.

In the case of `CCc1cnc(C2=NC(C)(C(C)C)C(=O)N2)c(C(=O)O)c1` (stereo unspecified), the Potency entry is “inactive”.

Take `CC(C)(C)CC(C)(C)c1ccc(O)cc1`: the Potency entry is “inactive”.

Regarding `CCCCC(CC)COC(=O)c1c(Br)c(Br)c(Br)c(Br)c1C(=O)OCC(CC)CCCC` (stereo unspecified), the Potency result was “inactive”.

On to `C[C@]12CC[C@H]3[C@@H](CCC4=CC(=O)CC[C@@H]43)[C@@H]1CC[C@@H]2OC(=O)CCc1ccccc1`, for which the Potency result is “inactive”.

As for `C=C(C)C(=O)OCCCCOC(=O)C(=C)C`, the Potency entry is “inactive”.

In the case of `Nc1c(Br)cc(Br)c2c1C(=O)c1ccccc1C2=O`, the activity change, negative = inhibition is 0.243% [at 23.6 µM] (inactive).
